Source: PubChem BioAssay (NCI)
The panel holds about 83,000 compounds, 20% with a hit somewhere; the sample as a whole holds those more often.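 48-hour exposure, single concentration, 96-well plates; percent growth endpoint where 0 means no net growth. Active: below 10.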 Active and inactive are the calls of the source.

How the values were obtained:
Assay in all cases: NCI-60 one-dose screen, 48 h (100 = growth as untreated, 0 = no growth, -100 = all killed)
Conditions in all cases: 10 µM unless noted
NCI-H23 lung = test system: NCI-H23 lung
NCI-H226 lung = test system: NCI-H226 lung
NCI-H322M lung = test system: NCI-H322M lung
HOP-62 NSCLC = test system: HOP-62 NSCLC
NCI-H460 lung = test system: NCI-H460 lung
HOP-92 NSCLC = test system: HOP-92 NSCLC
NCI-H522 lung = test system: NCI-H522 lung
A549/ATCC NSCLC = test system: A549/ATCC NSCLC
786-0 renal = test system: 786-0 renal
COLO 205 colon = test system: COLO 205 colon
DU-145 prostate = test system: DU-145 prostate
K-562 leukemia = test system: K-562 leukemia
MALME-3M melanoma = test system: MALME-3M melanoma
MDA-MB-231 breast = test system: MDA-MB-231 breast
RXF 393 renal = test system: RXF 393 renal
SF-268 CNS = test system: SF-268 CNS
SF-295 CNS = test system: SF-295 CNS
SF-539 CNS = test system: SF-539 CNS
UACC-257 melanoma = test system: UACC-257 melanoma
M14 melanoma = test system: M14 melanoma

Measured: growth

CSc1nc2c(c(=O)[nH]1)C(c1ccc(C)cc1)C=C(C(=O)O)N2 (stereo not given)
inactive: NCI-H23 lung 98.9% | NCI-H226 lung 104% | NCI-H322M lung 101% | HOP-62 NSCLC 107% | NCI-H460 lung 106% | HOP-92 NSCLC 122% | NCI-H522 lung 108% | A549/ATCC NSCLC 106% | 786-0 renal 104% | COLO 205 colon 126% | DU-145 prostate 123% | K-562 leukemia 110% | MALME-3M melanoma 98.8% | MDA-MB-231 breast 136% | RXF 393 renal 112% | SF-268 CNS 115% | SF-295 CNS 89.5% | SF-539 CNS 106% | UACC-257 melanoma 110% | M14 melanoma 99.8%

C=C1CCC2C3(C)COC(c4ccc(N(C)C)cc4)OC3CCC2(C)C1C/C=C1/C(=O)OCC1O (stereo not given)
active: DU-145 prostate 7.35% | RXF 393 renal 1.3%
inactive: NCI-H23 lung 66.4% | NCI-H226 lung 109% | NCI-H322M lung 83.1% | HOP-62 NSCLC 108% | NCI-H460 lung 74.2% | HOP-92 NSCLC 68.9% | NCI-H522 lung 74.2% | A549/ATCC NSCLC 52% | 786-0 renal 96% | COLO 205 colon 19.5% | K-562 leukemia 44% | MALME-3M melanoma 105% | MDA-MB-231 breast 85.4% | SF-268 CNS 74.9% | SF-295 CNS 95.6% | SF-539 CNS 99.2% | UACC-257 melanoma 49.5% | M14 melanoma 71.7%

COc1ccc(Nc2ncccc2C(=O)NCc2cn(Cc3cccc(Oc4ccccc4)c3)nn2)c(OC)c1
active: NCI-H460 lung 7.15% | COLO 205 colon 4.54% | DU-145 prostate 4.02% | RXF 393 renal 6.03% | SF-295 CNS 7.69% | SF-539 CNS 5.94%
inactive: NCI-H23 lung 37.5% | NCI-H226 lung 73.5% | NCI-H322M lung 56.1% | HOP-62 NSCLC 41.7% | HOP-92 NSCLC 62% | NCI-H522 lung 11.6% | A549/ATCC NSCLC 39% | 786-0 renal 34% | K-562 leukemia 21.3% | MALME-3M melanoma 46.4% | MDA-MB-231 breast 23.9% | SF-268 CNS 36.6% | UACC-257 melanoma 85.5% | M14 melanoma 14.2%

C=C1c2nc3ccccc3n2C=C(c2ccc(Cl)cc2)N1Cc1ccccc1
inactive: NCI-H23 lung 73.4% | NCI-H226 lung 76.9% | NCI-H322M lung 96% | HOP-62 NSCLC 106% | NCI-H460 lung 88.2% | HOP-92 NSCLC 73.6% | NCI-H522 lung 66.3% | A549/ATCC NSCLC 70.6% | 786-0 renal 89.5% | COLO 205 colon 105% | DU-145 prostate 103% | K-562 leukemia 59.1% | MALME-3M melanoma 94.5% | MDA-MB-231 breast 85.4% | RXF 393 renal 65.7% | SF-268 CNS 90.3% | SF-295 CNS 89.8% | SF-539 CNS 96.4% | UACC-257 melanoma 75.4% | M14 melanoma 85.2%
